Screen size: about 1,200 compounds; about 210 (18%) were called active. A selection follows. A number with no mark means an inactive call. Cut-off read from the data, not from the text of the source: active = inhibition above about 30%; inactive = the rest.
Experiment: fluorescence readout artefact check – biochemical, HTRF, uHTS, artefact control for SUMOylation inhibitor project, confirmation (AID 2069)
Settings: HTRF interference counterscreen, at 35 µM, hits give high values
`COc1cccc(-c2[nH]nc3c2C(c2ccsc2)C(C#N)=C(N)O3)c1` (stereo not given) gave an inhibition of -11%.
For `COc1ccc(CC2=C(O)c3ccccc3C(=O)C2=O)cc1`, the inhibition was -7.05%.
For `CCc1c(C)c2cc(Cl)c(O)c(CN(C)C)c2oc1=O`, the inhibition was 37.2% (active).
For `Cc1ccoc1C(=O)NCCCNC(=O)c1occc1C`, the inhibition was 0.95%.
For `CCCC(=O)NC(=S)Nc1cccc2c(O)cccc12`, the inhibition was 11.1%.
In the case of `Cc1c(O)ccc2c(CC(=O)N[C@@H](Cc3ccc(O)cc3)C(=O)O)cc(=O)oc12`, the inhibition is reported as 39.9% (active).
With `Cc1ccc(S(=O)(=O)C(C#N)c2nc3ccccc3nc2N2CCCC2)cc1` (stereo not given) the inhibition was -7.1%.
`CN(C)S(=O)(=O)c1cc(NC(=O)CNCc2ccccc2)ccc1Cl` showed an inhibition of -6%.
In the case of `Cc1ccc(NC(=O)CCC(=O)OCC(=O)c2ccc(-c3ccccc3)cc2)cc1`, the inhibition is reported as -1.75%.
For `CC1=Nc2nc(N3CCCCC3)c(C#N)c3c4c(nc(c23)N1)N(c1ccc(C(C)C)cc1)C(=O)C4`, the inhibition was 15.2%.
In the case of `O=C(c1ccc2c(c1)[nH]c(=S)n1c3ccccc3nc21)N1CCN(c2ncccn2)CC1`, the inhibition is reported as 11.9%.
In the case of `COCCn1c(-c2cccs2)csc1=Nc1cccnc1`, the inhibition is reported as 3.35%.
Work on `CN(C)S(=O)(=O)c1cccc(-c2nn(-c3ccccc3)cc2/C=C2\SC(=S)NC2=O)c1` yielded an inhibition of -4%.
`CN1CCc2cc3c(c4c2[C@H]1[C@H](O)c1ccccc1-4)OCO3` gave an inhibition of 1.95%.
With `S=c1[nH]nc(-c2cc(-c3ccccc3)n[nH]2)n1/N=C/c1c(Cl)cccc1Cl` the inhibition was 6.95%.
With `CCOC(=O)N1CCN(C(=O)c2cccn3c(=O)c4cc(Cl)ccc4nc23)CC1` the inhibition was 43.5% (active).
Molecule `Cc1cc(=O)oc2cc(OCc3ccc(C(=O)OCC(=O)Nc4ccc(N(C)C)cc4)cc3)ccc12` has an inhibition of 11.7%.
Work on `COc1ccc(-n2c(N)c(C(=O)NCc3ccco3)c3nc4ccccc4nc32)cc1OC` yielded an inhibition of 11.5%.
Work on `O=C(c1cccn2c(=O)c3cc4ccccc4cc3nc12)N1CCN(c2ccccc2)CC1` yielded an inhibition of 7.35%.
For `CCCCC(=O)NC(c1ccccc1Cl)c1ccc2cccnc2c1O` (stereo not given), the inhibition was -42.6%.
In the case of `O=C(Nc1ccc2oc(-c3ccc4ccccc4c3)nc2c1)c1ccc2c(c1)OCCO2`, the inhibition is reported as 8.15%.
In the case of `O=c1[nH]cc(I)cc1I`, the inhibition is reported as -3.65%.
With `CCCS(=O)(=O)c1c(S(=O)(=O)CCC)c2c(N)cccn2c1C(=O)c1ccc(Br)cc1` the inhibition was 6.7%.
With `Cn1c(C(=O)N2CCN(C(=O)c3ccco3)CC2)cc2c(=O)n3ccccc3nc21` the inhibition was 57.9% (active).
In the case of `Cc1[nH]n(-c2ccccc2)c(=O)c1/C=N/N(C)c1ccccc1`, the inhibition is reported as -31.9%.
`COC(=O)/C(=C\Nc1ccc(Cl)cc1Cl)NC(=O)c1ccc(OC)cc1` gave an inhibition of 0.3%.
With `COc1ccc(CN2C(=O)Cc3c2nc(N)c2c(N)nc(N4CCOCC4)c(C#N)c32)cc1` the inhibition was 42.5% (active).
In the case of `O=C(N/N=C/c1ccc(Cl)cc1)c1nc2ccc([N+](=O)[O-])cc2c(=O)[nH]1`, the inhibition is reported as 8.95%.
With `CCOC(=O)COc1nc(-c2ccco2)cc(-c2ccco2)c1C#N` the inhibition was 22.2%.
In the case of `O=[N+]([O-])c1c(NCc2ccccc2)cc(N2CCc3ccccc3C2)c2nonc12`, the inhibition is reported as 0.75%.
In the case of `Nc1c(C(=O)Nc2ccc(F)cc2)sc2nc(-c3ccco3)ccc12`, the inhibition is reported as 47% (active).
In the case of `Cc1ccc(NC(=O)CN2C(=O)S/C(=C/c3ccc(-c4cc(C(=O)O)ccc4C)o3)C2=O)cc1C`, the inhibition is reported as 37.2% (active).
`O=C1C=C(Nc2ccccc2C(=O)O)c2ccccc2C1=O` gave an inhibition of -7.25%.
For `O=C(Nc1cccc2nsnc12)c1ccc(-c2cccc(Cl)c2)o1`, the inhibition was 25.9%.
With `O=C(Nc1ccccc1-c1nc2ccccc2s1)c1cccnc1Cl` the inhibition was 64% (active).
With `O=c1cc2c(=O)oc3cc(O)c(O)oc3c2c(O)c1O` the inhibition was -3.8%.
`CN(C)c1cc(Nc2cccc(O)c2)c([N+](=O)[O-])c2nonc12` gave an inhibition of -1.05%.
`NCCSc1c(-c2ccccc2)[nH]c2ccccc12` gave an inhibition of 0.7%.
With `S=C(Nc1ccc2nsnc2c1)N1CCCC1` the inhibition was 35.6% (active).
Work on `N#Cc1c(N2CCN(c3ccc(F)cc3)CC2)nc(N)c2c(N)nc3c(c12)CC(=O)N3C1CC1` yielded an inhibition of 16.5%.
With `COc1cc(/C=C2\C(=O)N(c3ccccc3)N=C2C)ccc1Oc1ccc([N+](=O)[O-])cc1[N+](=O)[O-]` the inhibition was 1.25%.
In the case of `Oc1ccc(NC(=S)Nc2ccc(O)cc2)cc1`, the inhibition is reported as 19.6%.
In the case of `Cc1c(C)c2cc(Cl)c(O)c(CN3CCN(C)CC3)c2oc1=O`, the inhibition is reported as 30.6% (active).
For `Nc1ccc(-c2nc3ccc(N)cc3[nH]2)cc1`, the inhibition was 66.3% (active).
For `CCC(=O)OCCNc1cc(Sc2nccn2C)c2nonc2c1[N+](=O)[O-]`, the inhibition was 8.05%.
`Cc1ccc(-n2nc(C)c3c2OC(N)=C(C#N)C3c2ccoc2)cc1` (stereo not given) showed an inhibition of 1.75%.
With `O=C(NCCc1ccccc1)c1ccc2nc(-c3ccco3)c(-c3ccco3)nc2c1` the inhibition was 12.2%.
With `CSCC[C@H](NC(=O)Cc1c(C)c2c(cc(C)c3c(C)c(C)oc32)oc1=O)C(=O)O` the inhibition was 48.5% (active).
`Nc1ccc2c(c1)sc1ccccc12` gave an inhibition of -9.65%.
Work on `O=C(Nc1ccc2nsnc2c1)N1CCCCC1` yielded an inhibition of 12.4%.
In the case of `COc1ccc(N2C(=O)[C@@H]3[C@H](C2=O)[C@H]2c4ccccc4C=CN2[C@@H]3C(C)=O)cc1`, the inhibition is reported as 9.4%.
`N=c1c(S(=O)(=O)c2ccccc2)cc2c(=O)n3ccccc3nc2n1Cc1ccco1` gave an inhibition of 14.8%.
`O=C1C2C3C=CC(C3)C2C(=O)N1CNc1ccc(O)cc1` (stereo not given) gave an inhibition of -8.05%.
With `Oc1ccc(/C=N/Nc2cc(N3CCCC3)nc(N3CCCC3)n2)cc1` the inhibition was 6.25%.
`O=C(NC(=S)Nc1cccc2c(O)cccc12)c1ccco1` gave an inhibition of -6.9%.
For `COc1ccc(OC)c(/C=N/NC(=O)CCc2ccc(O)c(O)c2)c1`, the inhibition was 17.9%.
For `CCOC(=O)Cn1c(=NC(=O)c2sc3ccccc3c2Cl)sc2cc(S(N)(=O)=O)ccc21`, the inhibition was 8.1%.
Molecule `COc1ccc(C2=NN(C(=O)c3cccs3)C(c3ccccc3O)C2)cc1` (stereo not given) has an inhibition of 8.65%.
With `Cc1ccc(/C=C2\SC(=S)N(/N=C/c3cc([N+](=O)[O-])ccc3O)C2=O)o1` the inhibition was -7.65%.
Work on `COc1ccc(C(N)c2nccc3cc(OC)c(OC)cc23)cc1OC` (stereo not given) yielded an inhibition of -2.9%.

Reference: PubChem BioAssay AID2069 (Sanford-Burnham Center for Chemical Genomics, 2009)
